The nature of test [1]: qHTS RealTime-Glo MT Cell Viability Assay in HEK293 cells - 16 hour (AID 1224872). Also: nearly all actives have a fitted effect of over 50% in size. Also: potency is read from the fitted curve at half-maximal effect. In a few lines:
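HEK293 cells seeded with NanoLuc/prosubstrate reagent, rested 5 h at 37 C, then dosed and kept at 37 C up to 40 h. Nonlytic real-time luminescence from viable cells read at 0, 8, 16, 24, 32 and 40 h.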
For orientation: In qHTS, concentration-response curves come from the screen itself.

Test [2] can be described thus: qHTS RealTime-Glo MT Cell Viability Assay in HepG2 cells - 8 hour (AID 1224873). Also: nearly all actives have a fitted effect of over 55% in size. Also: potency is read from the fitted curve at half-maximal effect. In a few lines: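 Real-time viability: cells seeded at 600 per well together with NanoLuc and cell-permeant prosubstrate, compounds added after 5 h incubation. Luminescence tracked at 0, 8, 16, 24, 32 and 40 h of exposure.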
Test [3] in a line: qHTS RealTime-Glo MT Cell Viability Assay in HEK293 cells - 40 hour (AID 1224874). Also: nearly all actives have a fitted effect of over 50% in size. Also: potency is read from the fitted curve at half-maximal effect. The note with it: RealTime-Glo luminescence; max response: hits give low values. In a few lines: (§1)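 Measured as luminescence from the same continuously cultured HEK293 wells at successive time points (0, 8, 16, 24, 32, 40 h) after compound addition. Reagent present from seeding; dosing at 5 h; incubation 37 C.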

The nature of test [4]: A CellTox Green Cytotoxicity Assay to monitor cytotoxicity in HEK293 cells - 24 hour (AID 1224875). Also: nearly all actives have a fitted effect of over 45% in size. Also: potency is read from the fitted curve at half-maximal effect. In a few lines: (§2)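 Homogeneous no-lysis format: HEK293 cell suspension mixed with CellTox Green reagent, seeded, incubated 5 h at 37 C/5% CO2, then dosed by pintool with compound in DMSO.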
The nature of test [5]: A CellTox Green Cytotoxicity Assay to monitor cytotoxicity in HepG2 cells - 16 hour (AID 1224876). Also: nearly all actives have a fitted effect of over 45% in size. Also: potency is read from the fitted curve at half-maximal effect. In a few lines: (§3)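 Fluorescent DNA-binding dye, 600 HepG2 cells/well, 5 h preincubation then compound in DMSO; same plates read at 0–40 h, 37 C.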
A short description of test [6]: qHTS RealTime-Glo MT Cell Viability Assay in HepG2 cells - 32 hour (AID 1224877). Also: nearly all actives have a fitted effect of over 55% in size. Also: potency is read from the fitted curve at half-maximal effect. In a few lines: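 HepG2 cells (600/well) were dispensed with RealTime-Glo reagents, incubated 5 h at 37 °C, then treated with compounds in DMSO for up to 40 h. Nonlytic NanoLuc luminescence reflecting viable cells was read at each stated time point.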
Test [7] in a line: A CellTox Green Cytotoxicity Assay to monitor cytotoxicity in HepG2 cells - 24 hour (AID 1224878). Also: nearly all actives have a fitted effect of over 45% in size. Also: potency is read from the fitted curve at half-maximal effect. In a few lines: as §3
The nature of test [8]: A CellTox Green Cytotoxicity Assay to monitor cytotoxicity in HepG2 cells - 40 hour (AID 1224879). Also: nearly all actives have a fitted effect of over 40% in size. Also: potency is read from the fitted curve at half-maximal effect. In a few lines:
as §3

Test [9] is described as follows: A CellTox Green Cytotoxicity Assay to monitor cytotoxicity in HEK293 cells - 32 hour (AID 1224881). Also: nearly all actives have a fitted effect of over 40% in size. Also: potency is read from the fitted curve at half-maximal effect. In a few lines: as §2
Test [10] is described as follows: qHTS RealTime-Glo MT Cell Viability Assay in HEK293 cells - 0 hour (AID 1224880). Also: top concentration of the series differs between compounds; nearly all actives have a fitted effect of over 45% in size. In a few lines: as §1

Several values for one entry are separate records, joined by “and”; a condition that tells them apart may be missing. Equal values may be shown once. Records with an inconclusive call do not appear. A number with no mark means an inactive call. Activity calls are given as the source filed them. Calls follow the shape of the dose curve; as a rule, active = well fitted curve in the direction sought with a large enough effect in the repeat runs; inconclusive = weak or mixed curves; inactive = no such curve, though single readings can be large; an effect the other way counts as inactive or inconclusive.
% is scaled to controls: 0 for no effect and ±100 for the full control effect.

Turning to `CC(C)(C)c1ccc(C(O)CCCN2CCC(C(O)(c3ccccc3)c3ccccc3)CC2)cc1` (centres undefined), the Potency in test [1] is 6.74 µM (active); in test [2], 10.7 µM (active); in test [3], 4.77 µM (active); in test [4], 9.52 µM (active); in test [5], 10.7 µM (active); in test [6], 5.35 µM (active). The Potency in test [7] is 8.49 µM (active); in test [8] it was 5.35 µM (active); in test [9], 8.49 µM (active).
On to `ClCCl`, for which the Potency entry in test [1], in test [2], in test [4], in test [6], in test [7] and in test [8] was “inactive” each time. Besides, the Potency entry in test [10] and in test [9] was “inactive” each time. For the same compound, the max response in test [3] is 10.5%.
Regarding `CC1(C)[C@@H](O)CC[C@]2(C)[C@H]3C(=O)C=C4[C@@H]5C[C@@](C)(C(=O)O)CC[C@]5(C)CC[C@@]4(C)[C@]3(C)CC[C@@H]12`, the Potency entry in test [1], in test [2], in [4], in test [5], in test [6] and in [10] was “inactive” in each case. Moreover, the Potency entry in test [9] was “inactive”. Also, in test [3], the max response was 13.7%.
`Cc1cccc2cccnc12`: the Potency entry in test [1], in test [2], in [4], in test [5], in test [6] and in test [7] was “inactive” each time. Further, the Potency entry in [8], in test [10] and in [9] was “inactive” each time. Besides, the max response in [3] is 0.538%.
Regarding `Cc1nc(-c2ccc(Cl)cc2)oc1COC(C)(C)C(=O)O`, the Potency entry in test [1], in test [2], in [4], in test [5], in test [6] and in test [7] was “inactive” each time. Besides, the Potency result in test [8], in [10] and in [9] was “inactive” in each case. In test [3], the max response was 0.172%.
In the case of `c1ccc(SSc2ccccc2)cc1`, the Potency entry in test [1], in test [2], in [4], in [5], in test [6] and in test [7] was “inactive” in each case. The Potency entry in test [8] and in [9] was “inactive” each time. Further, the max response in test [3] was -15.4%.
Regarding `CC(=O)c1ccc(C(C)=O)cc1`, the Potency result in test [1], in test [2], in test [4], in test [5], in test [6] and in test [7] was “inactive” throughout. Besides, the Potency result in test [8], in [10] and in [9] was “inactive” each time. The max response in test [3] is -3.34%.
In the case of `CCCCCCOC(=O)C(C)CC` (centres undefined), the Potency entry in test [1], in test [2], in test [4], in test [6], in [7] and in test [8] was “inactive” in each case. Moreover, the Potency entry in [10] and in test [9] was “inactive” each time. Moreover, the max response in test [3] is -1.46%.
For `CCN(CCN)c1cccc(C)c1`, the Potency result in test [1], in test [2], in [4], in [6], in test [7] and in [8] was “inactive” each time. Moreover, in test [10], the Potency result is “inactive”. Also, the max response in test [3] was -16.9% and 1.24%.
Turning to `CN(C)Cc1cc(C(C)(C)C)c(O)c(C(C)(C)C)c1`, the Potency result in test [1], in [2], in test [4], in test [5], in [6] and in test [7] was “inactive” throughout. The Potency entry in test [8], in test [10] and in test [9] was “inactive” each time. Moreover, the max response in [3] is -1.74%.
In the case of `C=CC(C)(CCC=C(C)C)OC=O` (centres undefined), the Potency result in test [1], in test [2], in test [4], in test [5], in test [6] and in test [7] was “inactive” each time. The Potency entry in test [8], in test [10] and in [9] was “inactive” each time. The max response in test [3] is 5.29%.
Take `O=C1CCCCCCCCCCCCCCCO1`: the Potency result in test [1], in [2], in test [6] and in test [10] was “inactive” throughout. The max response in [3] was 4%. Besides, the Potency in test [4] is 24.5 µM (active); in test [5] it was 43.6 µM (active); in test [7], 43.6 µM (active); in test [8] it was 43.6 µM (active); in test [9] it was 24.5 µM (active).
Take `O=C(O)CCN(C1(C(=O)NO)CCCC1)S(=O)(=O)c1ccc(Oc2ccc(F)cc2)cc1`: the Potency entry in test [1], in test [2], in [4], in test [6], in test [7] and in [8] was “inactive” in each case. Also, the Potency entry in test [10] is “inactive”. Moreover, the max response in test [3] was 9.57%.
Consider `COC(C)=O`, for which the Potency result in test [1], in [2], in test [4], in test [5], in [6] and in test [7] was “inactive” each time. The Potency result in [8], in test [10] and in test [9] was “inactive” in each case. In [3], the max response is -13.9%.
As to `C=Cc1cccc(C)c1`, the Potency result in test [1], in test [2], in [4], in test [6], in [7] and in [8] was “inactive” each time. In addition, the Potency entry in test [10] and in test [9] was “inactive” each time. In addition, the max response in test [3] was -2.09% and 3.82%.
For the compound `CC(=O)CC(=O)Nc1ccc(S(=O)(=O)O)cc1`, the Potency entry in test [1], in test [2], in test [4], in [5], in test [6] and in test [7] was “inactive” throughout. Besides, the Potency entry in test [8], in test [10] and in [9] was “inactive” throughout. The max response in test [3] was 0.915%.
`c1ccsc1`: the Potency entry in test [1], in test [2], in [4], in test [5], in test [6] and in test [7] was “inactive” throughout. Besides, the Potency result in test [8], in test [10] and in test [9] was “inactive” in each case. Besides, the max response in test [3] is -2.24%.
In the case of `O=C(O)c1cc(=O)c2ccccc2o1`, the Potency entry in test [1], in [2], in test [4], in test [5], in test [6] and in [7] was “inactive” each time. Also, the Potency entry in test [8], in [10] and in test [9] was “inactive” each time. For the same compound, in [3], the max response is 1.84%.
Consider `COc1cc(C)ccc1O`, for which the Potency entry in [1], in [2], in test [4], in test [5], in test [6] and in [7] was “inactive” throughout. Besides, the Potency entry in test [8], in test [10] and in test [9] was “inactive” in each case. Moreover, the max response in [3] is 3.04%.
